Experiment [1] in a line: NCI Yeast Anticancer Drug Screen. Data for the rad50 strain (AID 155).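 Further: 0% = growth of vehicle-only cultures of the same strain.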 The following applies: S. cerevisiae rad50 strain growth inhibition; at 50.0 µM; hits give high values. The method in brief:
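Relative growth inhibition (compound vs vehicle) was measured in yeast with a defined repair-gene alteration.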

A short description of experiment [2]: NCI Yeast Anticancer Drug Screen. Data for the mec2-1 strain (AID 157). The following applies: S. cerevisiae mec2-1 strain, at 50.0 µM, hits give high values. The essentials:
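Vehicle-treated cultures served as reference for growth inhibition of compound-exposed mec2-1 yeast.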

Experiment [3] is described as follows: NCI Yeast Anticancer Drug Screen. Data for the sgs1 mgt1 strain (AID 161).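 Further: 0% = growth of cultures given vehicle only.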 The settings on record: S. cerevisiae sgs1 mgt1 strain, at 50.0 µM, hits give high values. The essentials: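 Read-out: growth inhibition vs vehicle controls. Cells: mutant yeast strain deficient in DNA damage repair.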
Experiment [4] can be described thus: NCI Yeast Anticancer Drug Screen. Data for the cln2 rad14 strain (AID 165).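 Further: 0% = growth equal to vehicle treated cultures.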 The following applies: S. cerevisiae cln2 rad14 strain, at 50.0 µM, hits give high values. The essentials: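 Each compound was tested on cln2 rad14 yeast. Inhibition of growth was calculated against vehicle-exposed controls.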
Experiment [5] in a line: NCI Yeast Anticancer Drug Screen. Data for the bub3 strain (AID 167). The following applies: S. cerevisiae bub3 mutant strain, at 50.0 µM, hits give high values. The essentials:
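Screening used yeast with an engineered genetic alteration affecting cell cycle control. Compound-exposed cultures were compared with vehicle cultures, and reduced growth was taken as inhibition.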

Experiment [6] can be described thus: NCI Yeast Anticancer Drug Screen. Data for the mlh1 rad18 strain (AID 175). The settings on record: S. cerevisiae mlh1 rad18 strain growth inhibition; at 50.0 µM; hits give high values. The method in brief: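 Vehicle-treated cultures served as the reference for growth inhibition in a yeast strain carrying DNA damage repair alterations exposed to each compound.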

This is part of a sample that, as a whole, favours compounds with a hit. Of some 79,000 tested, about 15% had one in any assay. Unmarked numbers belong to inactive results. Activity calls are given as the source filed them. No stated cut-off is given here; in the data, active means growth inhibition above about 70%; inactive means the rest.

As to `CN(/N=C\c1ccccc1)C(c1ccccc1)N(C)/N=C/c1ccccc1` (stereo unspecified), the growth inhibition in experiment [1] was -6.45%; in experiment [2] it was -8.3%; in experiment [3] it was 15.2%; in experiment [4], -11.7%; in experiment [5], -17.3%; in experiment [6], -2.8%.

For `O=C1COC(C(O)(c2ccccc2)c2ccccc2)C(=O)N1` (stereo unspecified), the growth inhibition is -5.35% in experiment [1]; -18.9% in experiment [2]; -1.3% in experiment [3]; -65% in experiment [4]; -21.4% in experiment [5]; 6.25% in experiment [6].

With `CCCC(=O)OCC1OC(n2ccc(N)nc2=O)C(OC(=O)CCC)C1OC(=O)CCC` (stereo unspecified), the growth inhibition in experiment [1] is 18.6%; in experiment [2], -22.4%; in experiment [3], 36.3%; in experiment [4], 17.8%; in experiment [5] it was 10.6%; in experiment [6] it was 8.2%.

On to `CC12CC(=O)NC(=O)N1CCS2` (stereo unspecified), for which the growth inhibition in experiment [1] was 3.7%; in experiment [2], 5.6%; in experiment [3], -1.85%; in experiment [4] it was -20.7%; in experiment [5], -13.7%; in experiment [6], -6.15%.

Consider `CCCOc1ccc(/C=C\c2cc(OC)c(OC)c(OC)c2)cc1`, for which the growth inhibition in experiment [1] was 0.85%; in experiment [2], 3.9%; in experiment [3], -2.05%; in experiment [4], 3.4%; in experiment [5] it was 10.1%; in experiment [6] it was 43.5%.

Turning to `CSC(=S)S(=O)(=O)C12CC3CC(CC(C3)C1)C2`, the growth inhibition in experiment [1] is 90.5% (active); in experiment [2], 93.2% (active); in experiment [3], 89.5% (active); in experiment [4] it was 90% (active); in experiment [5] it was 86.5% (active); in experiment [6] it was 92.6% (active).

On to `CCOC(=O)NNC(=O)C1CSC(c2ccccc2)N1C(C)=O` (stereo unspecified), for which the growth inhibition in experiment [1] is -52.5%; in experiment [2], -13.4%; in experiment [3], -27.1%; in experiment [4], 10.5%; in experiment [5], 1.85%; in experiment [6], -22.3%.

With `CC(=O)C1(C)OC(c2ccccc2)=NC1=S` (stereo unspecified), the growth inhibition in experiment [1] was 7.4%; in experiment [2] it was 14.3%; in experiment [3] it was 7.55%; in experiment [4], 14.9%; in experiment [5] it was -5.1%; in experiment [6], 9.35%.

Consider `CC(=O)c1ccccc1[N+](=O)[O-]`, for which the growth inhibition in experiment [1] was 2.95%; in experiment [2], -12.5%; in experiment [3] it was 21.7%; in experiment [4] it was 5.85%; in experiment [5], -7.55%; in experiment [6], 30.1%.

As to `Cc1ccc(CNC(=O)NC(C)(C)C)cc1`, the growth inhibition is -3.05% in experiment [1]; -8.45% in experiment [2]; -2.65% in experiment [3]; -50.2% in experiment [4]; 1.85% in experiment [5]; 0.1% in experiment [6].

Regarding `COC(=O)N/N=C(\C)c1sc(-c2nc(C)c(/C(C)=N/NC(=O)OC)s2)nc1C`, the growth inhibition in experiment [1] is 17.9%; in experiment [2], 0.95%; in experiment [3], -27.4%; in experiment [4] it was -35.6%; in experiment [5] it was 3.05%; in experiment [6], 1.05%.

For `CC1(O)CC2C(CC1SCCO)C2(C)C` (stereo unspecified), the growth inhibition in experiment [1] was -30.4%; in experiment [2], -10.8%; in experiment [3] it was -42.1%; in experiment [4] it was -11.1%; in experiment [5], -56%; in experiment [6] it was -30.5%.

As for `CCC(CC)C(=O)OCCOCCOCCOC(=O)C(CC)CC`, the growth inhibition in experiment [1] is -9.3%; in experiment [2] it was -16.8%; in experiment [3] it was -2.15%; in experiment [4], 6.8%; in experiment [5], -3.35%; in experiment [6], 1%.

On to `CC1(C)C2CCC1(C)C(NC(=O)COCCOCC(N)=O)C2` (stereo unspecified), for which the growth inhibition in experiment [1] was -45%; in experiment [2], -53.1%; in experiment [3], -52.6%; in experiment [4], -2.55%; in experiment [5], -54.9%; in experiment [6], -67.3%.

For `O=C(O)CCC1(c2ccccc2)NC(=O)NC1=O` (stereo unspecified), the growth inhibition in experiment [1] is -39.1%; in experiment [2], -2.85%; in experiment [3] it was -18.4%; in experiment [4], -37%; in experiment [5], -1.1%; in experiment [6], -6.75%.

As for `C=C(C)CBr`, the growth inhibition in experiment [1] was -17.1%; in experiment [2] it was -7.55%; in experiment [3], -5.95%; in experiment [4], 5.35%; in experiment [5] it was -5.45%; in experiment [6], -3.5%.

As for `Cc1ccc(NC(=O)C(=O)C2NC(=S)NC2=O)c([N+](=O)[O-])c1` (stereo unspecified), the growth inhibition was 8.35% in experiment [1]; 3.25% in experiment [2]; 17.8% in experiment [3]; 20.1% in experiment [4]; 5.6% in experiment [5]; 8.55% in experiment [6].

Turning to `CN(CC(=O)O)c1ncc2c(n1)-c1ccccc1OC2c1ccccc1` (stereo unspecified), the growth inhibition in experiment [1] was 21.9%; in experiment [2], 19.6%; in experiment [3], 44.5%; in experiment [4], 47%; in experiment [5], 28.9%; in experiment [6], 67.8%.

For the compound `Nc1ccc(N(S(=O)(=O)c2ccccc2)S(=O)(=O)c2ccccc2)nc1`, the growth inhibition is 27.4% in experiment [1]; 6.3% in experiment [2]; 11.1% in experiment [3]; -4.45% in experiment [4]; 2.25% in experiment [5]; 17.7% in experiment [6].

For the compound `COc1ccc(Cl)cc1NC(=O)Nc1cccc(C(C)=O)c1`, the growth inhibition in experiment [1] is -4.55%; in experiment [2], 16.6%; in experiment [3] it was 11.3%; in experiment [4], -13.3%; in experiment [5] it was 17.9%; in experiment [6], 31.4%.

With `CN(C)C(=O)Sc1ccc([N+](=O)[O-])cc1`, the growth inhibition was 4.75% in experiment [1]; -12.8% in experiment [2]; -14.6% in experiment [3]; -45.5% in experiment [4]; 4.6% in experiment [5]; -19.8% in experiment [6].
